According to PubChem BioAssay AID618 (Sanford-Burnham Center for Chemical Genomics, 2007):
Hit rate of the full screen: of about 87,000 compounds, about 540 (0.62%) were called active. No rule for the calls is given here. Only a selection was taken, and actives are over-represented in it overall. Entries with a potency or affinity are not part of this list.

Experiment: MT1-MMP gene expression reporter suppression – cell-based, luciferase reporter, luminescence (AID 618);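 also: actives suppress MT1-MMP promoter-driven transcription so potencies describe inhibitors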
Conditions: MT1-MMP promoter luciferase reporter cells

SMILES	outcome
COc1ccccc1OCCSc1nnnn1-c1ccc(C)cc1	inactive
Cc1ncc(S(=O)(=O)c2ccccc2)c(-c2ccc(Cl)cc2Cl)n1	inactive
COc1ccc(NC(=O)c2nc3nccc(C)n3n2)cn1	inactive
Clc1ccc(-c2nc(N3CCCCC3)nc3ccccc23)cc1	inactive
COc1ccc(/C(C)=N\n2cnnc2)cc1	inactive
COc1cc(OC)cc(-c2nc3ccccc3s2)c1	inactive
C=CC(O)(C#CCN(CC)CC)c1ccccc1 (stereo not given)	inactive
CCC(=O)Nc1cccc(-c2nc3ccccc3o2)c1	inactive
Cc1cccn2cc(-c3ccccc3)nc12	inactive
Brc1ccc(-c2nc(N/N=C/c3cccnc3)c3ccccc3n2)cc1	inactive
COc1cccc(CC2CC(=O)N(CCc3ccc4c(c3)OCO4)C2=O)c1 (stereo not given)	inactive
O=C(O)CCn1c(=S)oc2ccccc21	inactive
CCOC(=O)c1[nH]c2c(c1C)C(=O)CC(c1ccco1)C2 (stereo not given)	active
C=CCN1C(=NC(=O)CCCC(=O)O)SC2CS(=O)(=O)CC21 (stereo not given)	inactive
CC1(C)CC(=O)N(c2ccccc2)C1(C)O (stereo not given)	inactive
COc1ccc(-c2nn(C)c3sc(C(=O)NCc4ccco4)cc23)cc1OC	inactive
COc1ccc(-c2cc(N)n(S(=O)(=O)c3c(F)c(F)c(F)c(F)c3F)n2)cc1OC	active
Cc1cc(NC(=O)c2ccccc2)sc1C	inactive

SMILES	outcome
Cc1cc(C)n(Cc2ccccc2F)c(=O)c1C#N	inactive
O=C(Nc1cnccn1)c1cccc(C(F)(F)F)c1	inactive
Cc1ccccc1/C=C1\CCCc2ccccc2C1=O	inactive
c1ccc2c(c1)c1c3n2CCNC3CCC1 (stereo not given)	inactive
Cc1[nH]c2ccccc2c1/C=N/n1cnnc1	inactive
O=C(Nc1ccc(N2CCCC2=O)cc1)c1cccc(F)c1	inactive
O=C(CNS(=O)(=O)c1ccccc1)NCc1ccccn1	inactive
O=C1CCCC2=C1C(Cc1ccccc1)C1=C(CCCC1=O)O2	inactive
Cc1nn(C)c(C)c1S(=O)(=O)N1CCC(C(=O)NCC2COc3ccccc3O2)CC1 (stereo not given)	inactive
O=C(CSc1nnc(-c2ccc3c(c2)OCCO3)o1)N1CCCC1	inactive
Nc1ccc(-c2nc3ccc(-c4nc5ccccc5o4)cc3[nH]2)cc1	inactive
CCCCCOc1ccc(Br)cc1/C(C)=N/NC1=NCCN1	active
O=C(Nc1ccc(N2CCOCC2)cc1)Nc1cnsn1	inactive
O=C(Nc1ccc(O)cc1)C1CCCO1 (stereo not given)	inactive
O=C(CC(Nc1ccc(Cl)cc1)C(=O)O)c1ccccc1 (stereo not given)	inactive
CN(C)S(=O)(=O)N1CCN(C(=O)N2CCOCC2)CC1	inactive
CC(/C=C/c1ccc(O)cc1)=N/O	inactive
